Laboratory results as given in PubChem BioAssay.
Several values for one entry are separate records, joined by “and”; a condition that tells them apart may be missing. Equal entries are not always repeated. Activity calls are given as the source filed them. No rule for the calls is given here.

Experiment: liver-stage malaria parasite load reduction – cell-based, known kinase inhibitor set, luminescence, hepatoma host viability (AID 624392);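 also: infected cells incubated roughly two days before readout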
Conditions: Plasmodium liver stage in hepatoma cells, luciferase luminescence, concentration not given here; liver cell % of control: measured here: host liver cell viability; parasite % of control: stronger effect = lower value

Compound	liver cell % of control	parasite % of control
C=CC(=O)Nc1ccc(CN2C(=O)N(c3c(Cl)c(OC)cc(OC)c3Cl)Cc3cnc(NCCCCN(CC)CC)nc32)cc1	96.7%	227% (inactive)
CN(c1ccccc1CNc1nc(Nc2ccc3c(c2)CC(=O)N3)ncc1C(F)(F)F)S(C)(=O)=O	53.6% and 51.8% and 95%	7.61% (inactive) and 53% (inactive) and 167% (inactive)
CCN1CCN(Cc2ccc(NC(=O)c3ccc(C)c(NC(=O)N4CCNC4=O)c3)cc2C(F)(F)F)CC1	93%	163% (inactive)
CCN1CCN(Cc2ccc(NC(=O)c3cc(NC(=O)C(=O)c4c[nH]c5ccccc45)cc(OC)c3)cc2C(F)(F)F)CC1	92.9%	85.7% (inactive)
COc1ccc(-c2cc(C(=O)Nc3cc(OC)cc(C(=O)Nc4cccc(C(F)(F)F)c4)c3)[nH]n2)cc1	93.9%	36.9% (inactive)
CCN1CCN(Cc2ccc(NC(=O)c3cc(NC(=O)c4cc(-c5ccc(OC)cc5)n[nH]4)cc(OC)c3)cc2C(F)(F)F)CC1	90.4%	132% (inactive)
O=C(Nc1cccc(-c2csc(Nc3cccc(C(F)(F)F)c3)n2)c1)c1ccccc1	97.7%	68.7% (inactive)
C=CC(=O)Nc1ccc(Oc2nc(Nc3ccc(N4CCN(C)CC4)cc3OC)ncc2Cl)cc1	97.7%	126% (inactive)
Cc1ccc(-c2c(C(=O)CCl)n(CCO)c3ncnc(N)c23)cc1	90.7%	86.5% (inactive)
CCN1CCN(Cc2ccc(NC(=O)c3ccc(C)c(NC(=O)c4nccn4C)c3)cc2C(F)(F)F)CC1	101%	90.4% (inactive)
O=C1NCCC(=NNc2cccnc2)c2c1[nH]c1ccc(Cl)cc21	99.3%	133% (inactive)
CC(C)CC(CO)Nc1nc(Nc2cccc(Cl)c2)c2ncn(C(C)C)c2n1 (stereo not given)	102%	148% (inactive)
COc1cc(NC(=O)c2ccno2)cc(C(=O)Nc2cccc(C(F)(F)F)c2)c1	96.7%	70% (inactive)
CC(C)n1cnc2c(Nc3cccc(F)c3)nc(NCCO)nc21	95.1%	135% (inactive)
CC(C)n1cnc2c(N(C)c3cccc(Cl)c3)nc(N(CCO)CCO)nc21	93.8%	100% (inactive)
Cc1ccc(C(=O)Nc2cccc(C(F)(F)F)c2)cc1Nc1ccccn1	95%	54.6% (inactive)
Cc1ccc(C(=O)Nc2cccc(C(F)(F)F)c2)cc1NC(=O)c1nccnc1N	95%	83.1% (inactive)
CCN1CCN(Cc2ccc(NC(=O)c3cc(NC(=O)c4cncc(-c5ccc(C#N)cc5)c4)cc(OC)c3)cc2C(F)(F)F)CC1	77.4%	95.5% (inactive)
C=CC(=O)Nc1cccc(Nc2ccnc(Nc3ccc(N4CCN(C)CC4)cc3)n2)c1	92.9%	184% (inactive)
O=C1NC(=O)C(=Cc2ccc(-c3ccc(S(=O)(=O)N4CCNCC4)cc3)o2)C(=O)N1	94.8%	303% (inactive)

Compound	liver cell % of control	parasite % of control
CCN1CCN(Cc2ccc(NC(=O)c3cc(NC(=O)c4cc5cccc(OC)c5o4)cc(OC)c3)cc2C(F)(F)F)CC1	93.7%	89.9% (inactive)
O=C(Nc1ccc(-c2csc(Nc3cccc(C(F)(F)F)c3)n2)cc1)c1ccccc1	106%	69.1% (inactive)
C=CC(=O)Nc1ccc(Nc2ccnc(Nc3ccc(N4CCN(C)CC4)cc3)n2)cc1	105%	124% (inactive)
O=C(Nc1ccc(-c2csc(Nc3ccc(Cl)cc3)n2)cc1)c1cccc(C(F)(F)F)c1	104%	88% (inactive)
O=C(Nc1cccc(-c2csc(Nc3ccccc3)n2)c1)c1ccccc1	102%	31.8% (inactive)
CC(C)n1cnc2c(NCc3ccccc3)nc(NCc3ccccc3)nc21	91.8%	83.2% (inactive)
Nc1cnc(CNc2ccccc2Cl)cn1	100%	136% (inactive)
CS(=O)(=O)Nc1ccc(-c2cc(C=C3SC(N)=NC3=O)c[nH]c2=O)cc1	97.7%	127% (inactive)
O=C(Nc1cccc(-c2csc(Nc3cccc(C(F)(F)F)c3)n2)c1)c1cc([N+](=O)[O-])cc(C(F)(F)F)c1	98.5%	79.7% (inactive)
C=CC(=O)Nc1cccc(CN2C(=O)N(c3cc(OC)cc(OC)c3)Cc3cnc(NCCCCN(CC)CC)nc32)c1	102%	70.3% (active)
CC(C)C(CO)Nc1nc(NCc2ccc(S(N)(=O)=O)cc2)c2ncn(C(C)C)c2n1 (stereo not given)	95.4%	647% (inactive)
Nc1cccc(-c2c[nH]c3ncc(-c4cccnc4)cc23)c1	94.3%	42.1% (inactive)
COc1cc(NC(=O)c2cnc(N)s2)cc(C(=O)Nc2cccc(C(F)(F)F)c2)c1	98.2%	79% (inactive)
COc1cc(N2CCC(O)CC2)ccc1Nc1nnc(Cl)c(Nc2ccccc2S(C)(=O)=O)n1	86.2%	80.5% (inactive)
CCC(C)Oc1cc(-c2ccnc(Nc3cccc(Cl)c3)n2)ccn1 (stereo not given)	58.3%	150% (inactive)
CCN1CCN(Cc2ccc(NC(=O)c3cc(NC(=O)c4ccc5n[nH]nc5c4)cc(OC)c3)cc2C(F)(F)F)CC1	101%	138% (inactive)
COc1cc(NC(=O)c2ccnnc2)cc(C(=O)Nc2cccc(C(F)(F)F)c2)c1	93.4%	97.5% (inactive)
CCN1CCN(Cc2ccc(NC(=O)c3ccc(C)c(NC(=O)c4nccnc4N)c3)cc2C(F)(F)F)CC1	93.8%	155% (inactive)
O=C(Nc1ccc(-c2csc(Nc3ccc(Cl)cc3)n2)cc1)c1ccccc1	103%	110% (inactive)
O=C(Nc1cccc(-c2csc(Nc3ccc(Cl)cc3)n2)c1)c1cc([N+](=O)[O-])cc(C(F)(F)F)c1	95.1%	192% (inactive)

Compound	liver cell % of control	parasite % of control
NC(=O)c1cccc(-c2cc(Oc3ccc(OC(F)(F)F)cc3)ncn2)c1	101%	113% (inactive)
COc1ccc(CNc2nc(NCc3ccc(OC)cc3)c3ncn(C(C)C)c3n2)cc1	107%	168% (inactive)
CCN1CCN(Cc2ccc(NC(=O)c3ccc(C)c(NC(=O)c4ccnnc4)c3)cc2C(F)(F)F)CC1	104%	100% (inactive)
Cc1ccc(C(=O)Nc2cccc(C(F)(F)F)c2)cc1Nc1ncnc2nc[nH]c12	108%	64.6% (inactive)
NC1=NC(=O)C(=Cc2cccc(-c3ccc(S(N)(=O)=O)cc3)c2)S1	98%	377% (inactive)
OCCCNc1nccc(-c2cc(Nc3cccc(Cl)c3)ncn2)n1	81.8%	176% (inactive)
CC(C)C(CO)Nc1nc(Nc2ccc(Cl)c(C(=O)O)c2)c2ncn(C(C)C)c2n1 (stereo not given)	94.7%	116% (inactive)
Cc1ccc(C(=O)Nc2cccc(C(F)(F)F)c2)cc1NC(=O)c1ccno1	103%	87.9% (inactive)
COc1cc(NC(=O)c2cncc(-c3ccc(C#N)cc3)c2)cc(C(=O)Nc2cccc(C(F)(F)F)c2)c1	98.8%	101% (inactive)
CC(C)n1cnc2c(N(Cc3ccccc3)c3cccc(Cl)c3)nc(N(CCN(C)C)Cc3ccccc3)nc21	82.6%	9.42% (active)
COc1cc(O)c2c(c1)oc(=O)c1c3cc(O)c(O)cc3oc21	107%	36.8% (inactive)
Cc1cn(-c2cc(NC(=O)c3ccc(C)c(NC(=O)c4cccc(-c5cn[nH]c(=O)c5)c4)c3)cc(C(F)(F)F)c2)cn1	97.4%	93.8% (inactive)
COc1cc(NC(=O)c2cc3cccc(OC)c3o2)cc(C(=O)Nc2cccc(C(F)(F)F)c2)c1	95.6%	62.8% (inactive)
CCN1CCN(Cc2ccc(NC(=O)c3cc(NC(=O)N4CCNC4=O)cc(OC)c3)cc2C(F)(F)F)CC1	96.3%	12.4% (active)
COc1cc(Nc2ccccn2)cc(C(=O)Nc2cccc(C(F)(F)F)c2)c1	92.4%	74.9% (inactive)
C=CC(=O)Nc1cccc(Oc2ncnc3[nH]cc(-c4cnc5ccccc5c4)c23)c1	100%	112% (inactive)
Nc1ncc(-c2cccnc2)nc1C(=O)c1cccnc1	98.8%	75.4% (inactive)
CCN1CCN(Cc2ccc(NC(=O)c3ccc(C)c(NC(=O)c4cc(-c5ccc(Br)cc5)n[nH]4)c3)cc2C(F)(F)F)CC1	90.4%	208% (inactive)
NC1CCC(Nc2nc(Nc3ccc(S(=O)(=O)N4CCCCC4)cc3)c3ncn(-c4ccccc4)c3n2)CC1 (stereo not given)	103%	336% (inactive)
COc1cc(C(=O)NC2CCN(C)CC2)ccc1Nc1ncc2c(n1)N(C1CCC(O)CC1)CCC(=O)N2C (stereo not given)	103%	180% (inactive)
